This is a sample that favours compounds with a hit; in the whole collection about 2.3% have one here.
CHO-K1 Ca antag = counter-screen for M1 antagonists: effect in parental CHO-K1 cells | ATP-induced calcium, Fluo-8 fluorescence | inhibition, % at 3 µM | hit rate 0.6% among 360,000 | AID 602250;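 active = inhibition above a per-plate cutoff, the plate's mean sample inhibition plus 3 SD, cut at about 24% in these data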;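 note: 0% = DMSO plus EC80 ATP and 100% = DMSO alone without ATP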
M1 PAM = human CHRM1 positive allosteric modulation; P11229; CHO-K1 hM1, Fluo-8 calcium fluorescence, ACh EC20; 0% = ACh EC20, 100% = maximal ACh; activation, % at 3 µM; hit rate 0.088% among 360,000; AID 588819; in the data active = activation above about 19%, passing the limit was not always enough
Target sequence (P11229 whole entry, looked up): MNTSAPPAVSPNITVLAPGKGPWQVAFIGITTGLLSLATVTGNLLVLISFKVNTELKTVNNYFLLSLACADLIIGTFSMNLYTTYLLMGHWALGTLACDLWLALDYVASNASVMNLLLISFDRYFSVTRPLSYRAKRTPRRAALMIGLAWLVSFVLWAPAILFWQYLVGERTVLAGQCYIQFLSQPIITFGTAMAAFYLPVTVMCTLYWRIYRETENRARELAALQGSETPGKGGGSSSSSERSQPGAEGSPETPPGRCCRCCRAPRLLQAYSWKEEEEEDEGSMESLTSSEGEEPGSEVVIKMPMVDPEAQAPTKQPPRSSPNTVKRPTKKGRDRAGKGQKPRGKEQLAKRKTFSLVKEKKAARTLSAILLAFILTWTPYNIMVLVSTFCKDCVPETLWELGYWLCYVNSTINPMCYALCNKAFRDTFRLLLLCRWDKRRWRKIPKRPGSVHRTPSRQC
M1 ag parental = M1 agonist counterscreen hit in parental CHO-K1 cells; AID 602248; activation, % at 3 µM; Fluo-8 calcium fluorescence; scaled to maximal ATP response, vehicle zero; hit rate 0.48% among 360,000; in the data active = activation above about 15%;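 note: untransfected CHO-K1 host cells lacking M1 receptor as counterscreen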
CHO-K1 Ca PAM = counter-screen for M1 PAMs: effect in parental CHO-K1 cells; activation, % at 3 µM; ATP EC20, Fluo-8 calcium fluorescence; 0% at ATP EC20, 100% at ATP max; hit rate 0.02% among 360,000;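 active = activation above the run cutoff, the mean activation of all test compounds plus 3 SD, cut at about 40% in these data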;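 note: peak over basal fluorescence ratio in a 140 s read after ATP addition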
CHRM1 agonist = agonists of human M1 muscarinic receptor | P11229 | hit rate 0.33% among 360,000 | CHO-K1 hM1, Fluo-8 calcium fluorescence, agonist mode; 0% DMSO, 100% acetylcholine EC100 | activation, % at 3 µM | AID 588814;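 active = activation above the run's mean compound activation plus 3 SD, cut at about 16% in these data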;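 note: peak over basal fluorescence ratio within a 140 s kinetic read after compound addition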
CHRM1 antagonist = human CHRM1 antagonism; inhibition, % at 3 µM; P11229; CHO-K1 hM1, Fluo-8 calcium fluorescence, ACh EC80 antagonist; hit rate 1.3% among 360,000;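 active = percent inhibition above its own plate's cutoff, namely the mean of that plate's compound wells plus 3 SD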;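 note: peak over basal fluorescence ratio during 140 s after agonist addition; 0% = ACh EC80 plus DMSO and 100% = DMSO alone without agonist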
An asterisk follows results filed as active.

SMILES	CHO-K1 Ca antag	M1 PAM	M1 ag parental	CHO-K1 Ca PAM	CHRM1 agonist	CHRM1 antagonist
COc1ccc(-c2cc3c(c4c2ccn4C)C2CCC3C2)cc1F (stereo unspecified)	24*	10	0	2	-1	-2
CCC(C)Sc1ccc([C@H]2N[C@@](Cc3ccccc3)(C(=O)OC)[C@H]3C(=O)N(CC)C(=O)[C@@H]23)cc1OC (stereo partly specified)	-7	15	0	-16	3	-7
Cc1cc(NC(=O)CCN2C(=O)C3C4C=CC(C4)C3C2=O)ccc1Br (stereo unspecified)	-6	4	4	15	2	1
Cc1ncoc1C(=O)N1CCCC(C(=O)c2ccc(C(F)(F)F)cc2)C1 (stereo unspecified)	13	-5	0	-10	-9	5
CCCCOC(=O)n1c(=O)oc2ccccc21	2	-2	0	-3	-2	1
CC1(C(=O)NCc2ccc3c(c2)OCO3)CCN1C(=O)CCc1ccc(Cl)cc1Cl (stereo unspecified)	-6	-2	5	6	-1	-10
CCOC(=O)c1cnc2c(C(=O)OC)cccc2c1NCCN1CCOCC1	-14	13	0	12	-11	-4
O=[N+]([O-])c1ccc(Cl)c(CN2CCN(c3ncccn3)CC2)c1	-3	15	0	16	-8	-27
CCOc1ccc(-n2c(SCC(=O)N3CCC(C(=O)O)CC3)nc3ccccc3c2=O)cc1	-10	0	0	-2	-4	-1
O=C(NN1C(=O)C2C(c3ccccc3)C=CC(c3ccccc3)C2C1=O)c1ccccc1 (stereo unspecified)	-11	-27	5	28	-11	46*
COc1ccc(NC(=O)/C(C#N)=C/c2ccc(Br)o2)cc1	-10	7	0	7	-1	-10
CCOC(=O)C1CCCN(CC(=O)Nc2cc(C)cc(C)c2)C1 (stereo unspecified)	-21	13	0	6	3	-18
COc1ccc(CN2CCNC(=O)C2CC(=O)NCCc2c[nH]c3ccccc23)c(OC)c1 (stereo unspecified)	-4	5	0	8	-4	-3
COc1ccccc1N1CCN(C(=O)c2cc(S(=O)(=O)N3CCCCC3)ccc2C)CC1	-15	-13	5	15	-1	16
Cc1cc(OC(C)C(=O)NC2CCN(Cc3ccccc3)CC2)c2c(C)cc(=O)oc2c1 (stereo unspecified)	-19	-5	0	3	16	9
COC(=O)/C=C1\N/C(=N\c2nc(C)cc(C)n2)N(c2ccc(C)c(C)c2)C1=O	-15	10	1	21	-5	-7
O=C(Nc1ccc(F)c(Cl)c1)Nc1csc2ccccc12	28*	-16	13	-10	6	38
Cc1ccc(CNC(=O)COC(=O)c2nc(-c3ccccc3)oc2C)cc1	-21	18	-1	9	1	-4
N#C/C(=C\c1ccc(O)cc1)C(=O)NCc1cccc(Cl)c1	-10	10	17*	3	24*	-12
CC(C)CN1CCC(=O)N(CCSc2ccccc2)CC1	10	0	0	-20	34*	5
Cc1sc2ncnc(NCC3COc4ccccc4O3)c2c1C (stereo unspecified)	27*	-17	10	-5	-5	30
O=Nc1c(O)n(Cc2ccccc2)c2ccccc12	-13	18	0	-6	16*	-16
CN1/C(=C\C(=O)COC(=O)c2ccccc2O)C(C)(C)c2ccccc21	5	-7	17*	5	-2	8
CCOC(=O)C1[C@H]2C(=O)N(C(C)c3ccc(OC)cc3)C[C@]23C=C[C@H]1O3 (stereo partly specified)	-9	-21	1	28	-9	69*
COc1ccc(Cn2ccnc2)cc1Br	-11	-1	2	14	-3	-5
SMILES	CHO-K1 Ca antag	M1 PAM	M1 ag parental	CHO-K1 Ca PAM	CHRM1 agonist	CHRM1 antagonist
CC(=O)NC(Nc1c(C)n(C)n(-c2ccccc2)c1=O)C(Cl)(Cl)Cl (stereo unspecified)	-6	6	0	-4	-2	-8
Cc1ccc(-n2c(CSc3nc(C)cc(C)n3)nnc2SCC(=O)NCc2ccco2)cc1	-13	3	2	29	-5	0
CCC(=O)c1ccc(OCC(O)CNCCc2ccc(Cl)cc2)cc1 (stereo unspecified)	-5	8	15*	13	-2	-15
COc1ccc(S(=O)(=O)N(C)CC(=O)NCC2CCCO2)cc1OC (stereo unspecified)	-5	14	0	-8	0	-15
COc1ccc(CCNC(=O)/C(C#N)=C2\N=C(NC(=O)c3ccco3)c3ccccc32)cc1	-7	5	1	14	1	-11
COc1ccc(SCCN2CC[C@@H](C)CCC2=O)cc1	24*	-16	1	-18	-6	26
C[N+]1(CC(O)c2ccccc2)CCCCCC1 (stereo unspecified)	-6	-9	0	0	-9	3
CCOC(=O)N1CCN(C(=S)Nc2ccccc2C(C)C)CC1	4	-7	0	-10	10	17
COc1ccc(Cl)cc1Cn1c(C)c(C(=O)NCc2ccc(C#N)cc2)sc1=O	-5	-32	4	8	-3	44*
CCCCCC1=C(C(=O)OC)C(C(=O)OCC)N(S(=O)(=O)C(F)(F)F)c2ccccc21 (stereo unspecified)	-12	-5	1	7	-1	15
Cc1cc(NCc2ccccc2)n2ncc(-c3ccccc3)c2n1	-18	-22	5	14	-8	39*
COc1ccc(C(CNC(=O)c2ccc(Cl)c(NC(=O)c3cccs3)c2)N2CCCC2)cc1 (stereo unspecified)	-12	-27	2	14	-6	46*
CCNc1nc(OC)nc(Oc2ccc(=O)n(-c3ccccc3)n2)n1	24*	15	-1	-4	6	-23
CN(C)C(CNC(=O)c1cc(Br)ccc1Cl)c1ccco1 (stereo unspecified)	8	-5	17*	-12	-7	9
C=CCn1c(SCCN2CCCCC2)nc2c1c(=O)[nH]c(=O)n2C	20	-20	0	-4	-12	28*
O=C(CNc1ccc(C(F)(F)F)cc1)Nc1cccc(S(=O)(=O)N2CCCCC2)c1	6	-11	7	9	0	24*
Cc1nc2sc(C(c3ccc(Cl)cc3)N3CCN(c4ccccc4F)CC3)c(O)n2n1 (stereo unspecified)	21	-1	0	-6	-2	-15
S=C(NCc1ccc(Cl)cc1)Nc1ccncc1	31*	-14	21*	-19	7	44*
